From PubChem BioAssay
Inconclusive results are not listed. Active and inactive are the calls of the source.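 Rule for the calls, unless noted: active = inhibition above 50%, about 3 SD of the validation set; inactive = the rest.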

Assays:
[1] = rapamycin-like changes in RPL19A-GFP expression – cell-based, S. cerevisiae, multiplex flow cytometry, primary screen (AID 1862; in the data active = percent of DMSO control GFP below about 86%;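 note: lower values mimic rapamycin by blocking the RPL19A rise seen in DMSO cells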); settings: S. cerevisiae RPL19A-GFP strain, flow cytometry fluorescence, 3 h; at 10 µM; stronger effect = lower value
[2] = TOR pathway GLN3 branch reporter MEP2-GFP changes – S. cerevisiae, multiplex flow cytometry, primary screen (AID 1867;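 active = GFP response, as percent of the DMSO control, above the screen-wide mean plus 3 SD, about 139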;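 note: median GFP channel fluorescence of barcode-gated MEP2-GFP cells measured by flow cytometry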); settings: S. cerevisiae MEP2-GFP strain, 3 h, at 10 µM, stronger effect = higher value, 100% means same as DMSO wells
[3] = TOR pathway RTG branch CIT2 reporter changes – S. cerevisiae, GFP fusion, multiplex flow cytometry, primary screen (AID 1870;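 active = percent response above a set limit, the screen-wide mean plus 3 SD, cut at about 130% in these data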;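 note: barcoded CIT2-GFP strain pooled with four other GFP strains with rapamycin as positive control; median GFP fluorescence per well over plate mean of DMSO wells so 100% = DMSO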); settings: S. cerevisiae CIT2-GFP expression, 3 h, at 10 µM, stronger effect = higher value
[4] = TOR pathway LAP4-GFP level changes – S. cerevisiae, multiplex flow cytometry, primary screen (AID 1873;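 active = GFP signal, as percent of the solvent control, above the screen mean plus 3 SD, about 149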); settings: S. cerevisiae LAP4-GFP expression, 3 h, at 10 µM, stronger effect = higher value
[5] = yeast AGP1-GFP level changes, GLN3 branch – cell-based, multiplex flow cytometry, S. cerevisiae, primary screen (AID 1887;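 active = GFP signal above the screen-wide mean plus 3 SD, that is over about 124.5% of the solvent control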;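 note: AGP1-GFP fusion strain of S. cerevisiae within a five-strain barcoded multiplex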); settings: 3 h, at 10 µM, stronger effect = higher value
[6] = hit retest on RPL19A-GFP reporter strain – cell-based, S. cerevisiae, flow cytometry, cherry picks, mother/daughter gates, confirmation (AID 2270;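 active = GFP response below 50% of the DMSO control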); settings: 3 h, at 10 µM, stronger effect = lower value, 100 = same GFP as DMSO wells
[7] = yeast TOR pathway reporter LAP4-GFP change – cell-based, cherry picks, flow cytometry, mother/daughter gates, confirmation (AID 2271;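 active = GFP response above 150% of the DMSO control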;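 note: ratio of sample to DMSO plate mean so 100% equals DMSO level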); settings: S. cerevisiae LAP4-GFP strain, 3 h, at 10 µM, stronger effect = higher value, 100 means same as DMSO control
[8] = TOR pathway reporter MEP2-GFP, retest of hits – S. cerevisiae, flow cytometry GFP, cherry picks, confirmation (AID 2272;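 active = GFP response above 150% of the DMSO control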;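 note: ratio of well signal to plate DMSO mean so 100% equals DMSO level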); settings: S. cerevisiae MEP2-GFP strain, 3 h, at 10 µM, stronger effect = higher value
[9] = TOR pathway CIT2 reporter hit retest – S. cerevisiae, GFP fusion, cherry picks, mother/daughter gates, confirmation (AID 2274;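 active = GFP response above 150% of the DMSO level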); settings: S. cerevisiae CIT2-GFP strain, flow cytometry, 3 h, at 10 µM, stronger effect = higher value
[10] = reduced mouse 2C T cell binding to pMHC/ICAM-1 vesicles – MLPCN validation set, flow cytometry, LFA-1/ICAM-1 modulator project, pilot screen (AID 2523;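 active = response below a set limit, under 55% cells CD8-positive and vesicle-bound, and CD8 cells' 90th-percentile brightness under 279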;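 for vesicle binding response: mean PE anti-B7-1 fluorescence of CD8+ cells relative to row control; 100% = QL9-loaded vesicles with DMSO vehicle in the same plate row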); settings: 2C mouse CD8+ T cells, at 7 µM, stronger effect = lower value; double positive events: measured here: CD8+/vesicle+ event percentage
[11] = target: Integrin beta-1 (Homo sapiens) + Integrin alpha-4 (Homo sapiens) (UniProt P13612+P05556); assay: alpha4beta1 integrin LIBS antibody binding reduction – U937 cells, HUTS-21 mAb, flow cytometry, validation set, VLA-4 allosteric modulator project, pilot screen (AID 2674); settings: HUTS-21 LIBS mAb binding, at 6.7 µM, stronger effect = higher value, binding induced by LDV ligand;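 note: antibody binding induced by the VLA-4 ligand LDV present at three times its Kd; 0% = LDV ligand with antibody and no compound and 100% = antibody without LDV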
[12] = calorie-restriction mimetic ROS inhibitors, yeast – validation compound set, pilot screen (AID 2706;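 active = superoxide response below 65% of plate, a cut near 3 SD across the whole screen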;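 note: yeast exposed to compound for one week at 30 degrees C before staining; 100% = mean of all compound wells on the same plate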); settings: S. cerevisiae aging, superoxide DHE fluorescence; at 10 µM; stronger effect = lower value
[13] = target: Beta-adrenergic receptor kinase 1 (Homo sapiens) (UniProt P25098); assay: GRK2 binders displacing RNA aptamer, biochemical, validation, human GRK2, bead flow cytometry (AID 488806;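 active = aptamer binding inhibition above 30%, about 3 SD of noise from non-fluorescent compounds; inactive = inhibition at or below 30%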); settings: bead-bound GRK2, FAM-aptamer displacement, at 10 µM, stronger effect = higher value
[14] = target: Beta-2 adrenergic receptor (Homo sapiens) (UniProt P07550); assay: agonist-induced loss of surface beta2AR – cell-based, FAP fluorogen, flow cytometry, validation set, pilot screen (AID 504459;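 active = percent response above 42, roughly 3 SD of non-fluorescent test compounds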;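 note: agonist-driven loss of surface beta2AR via internalization measured by FAP dye flow cytometry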); settings: Am2.2-beta2AR cells, at 10 µM, stronger effect = higher value
[15] = target: AP-2 complex subunit beta (Homo sapiens) (UniProt P63010); assay: beta-arrestin/AP2 interaction blockers – biochemical, validation set, GST-AP2 beads, flow cytometry, pilot screen (AID 504541;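 active = inhibition above 54%, about 3 SD of non-fluorescent compounds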;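 note: AP2 carries R879A mutation and is captured from E. coli lysate; bead-bound FITC arrestin peptide fluorescence measuring arrestin peptide binding to AP2; 0% = DMSO wells and 100% = excess unlabeled arrestin peptide control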); settings: FITC arrestin peptide, at 10 µM, stronger effect = higher value, AP2 beta2 appendage fragment, R879A mutant
[16] = cytosolic pH regulators acting via V-ATPase – S. cerevisiae, pHLuorin, HTS validation (AID 504600; in the data active = response above about 15%;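 note: plate controls were DMSO for no effect and reference compound for full effect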); settings: V-ATPase proton transport, at 10 µM, stronger effect = higher value
[17] = test system: anti-desmoglein-3 scFv antibody binding to human DSG3; assay: blockers of pathogenic pemphigus antibody–desmoglein-3 binding – biochemical, validation compound set, bead-based, flow cytometry, pilot screen (AID 588368;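 active = binding below the plate cutoff, the plate median minus 3 SD, with a reading above zero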;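 note: signal is the median channel fluorescence of bead-bound GFP antibody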); settings: Protein G beads, DSG3-Fc, scFv-GFP binding, at 10 µM, stronger effect = lower value
[18] = Nile Red efflux blockade in pump-expressing yeast – validation compound set, multiplex, phenotypic, pilot screen (AID 588506;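 active = efflux inhibition above 0.42, the validation set average plus 4 SD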;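 note: Nile Red retained in cells so higher fluorescence means more efflux inhibition; 0 = negative control wells and 1 = enniatin B 25 µM full block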); settings: S. cerevisiae pump-expressing triplex, Nile Red efflux flow cytometry; at 10 µM; stronger effect = higher value; the pumps come from Candida albicans
[19] = target: ATP-binding cassette sub-family B member 6 (Homo sapiens) (UniProt Q9NP58); assay: blockers of ABCB6-driven porphyrin uptake – K562-ABCB6 cells, flow cytometry, validation set, pilot screen (AID 588550;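 active = inhibition above the screen-wide mean plus 3 SD, about 51%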;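 note: 0% = DMSO wells and 100% = benzethonium chloride 70 µM positive control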); settings: K562-ABCB6 porphyrin accumulation, 1 h, at 10 µM, stronger effect = higher value
[20] = AML differentiation inducers, ER-HoxA9 marrow cells – cell-based, GFP/MAC1 double positive, flow cytometry, validation set, primary screen (AID 588685;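 active = differentiation response of at least 50%, scaled between solvent and reference control, from cells with both markers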;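 note: compound exposure lasts four days before antibody staining and flow analysis; 0% = DMSO wells and 100% = 5 µM fulvestrant positive control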); settings: stronger effect = higher value, normalized: vehicle 0, fulvestrant 100
[21] = measured here: daughter cell gate
[22] = measured here: mother cell gate
[23] = measured here: daughter cell gate response
[24] = measured here: mother cell gate response

Chain of Beta-adrenergic receptor kinase 1 (Homo sapiens) (P25098 whole entry, looked up): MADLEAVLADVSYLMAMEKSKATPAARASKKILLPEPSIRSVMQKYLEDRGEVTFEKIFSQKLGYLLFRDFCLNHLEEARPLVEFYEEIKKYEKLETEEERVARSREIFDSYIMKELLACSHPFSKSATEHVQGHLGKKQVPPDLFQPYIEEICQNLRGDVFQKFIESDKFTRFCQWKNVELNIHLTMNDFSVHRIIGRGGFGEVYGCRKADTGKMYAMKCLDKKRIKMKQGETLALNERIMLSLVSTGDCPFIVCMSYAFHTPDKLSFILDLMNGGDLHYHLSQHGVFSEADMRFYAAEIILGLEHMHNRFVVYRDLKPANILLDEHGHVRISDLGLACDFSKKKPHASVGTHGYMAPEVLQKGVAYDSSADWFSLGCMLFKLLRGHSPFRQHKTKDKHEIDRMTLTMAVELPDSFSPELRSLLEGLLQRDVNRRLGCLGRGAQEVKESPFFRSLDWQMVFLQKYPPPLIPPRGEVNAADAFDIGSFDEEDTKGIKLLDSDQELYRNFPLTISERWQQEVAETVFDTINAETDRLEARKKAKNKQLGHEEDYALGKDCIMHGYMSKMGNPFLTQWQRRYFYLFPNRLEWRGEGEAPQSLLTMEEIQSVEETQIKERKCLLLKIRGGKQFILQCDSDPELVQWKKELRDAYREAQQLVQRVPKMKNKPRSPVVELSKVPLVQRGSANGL
Chain of Integrin beta-1 (Homo sapiens) + Integrin alpha-4 (Homo sapiens) (P05556 whole entry, looked up): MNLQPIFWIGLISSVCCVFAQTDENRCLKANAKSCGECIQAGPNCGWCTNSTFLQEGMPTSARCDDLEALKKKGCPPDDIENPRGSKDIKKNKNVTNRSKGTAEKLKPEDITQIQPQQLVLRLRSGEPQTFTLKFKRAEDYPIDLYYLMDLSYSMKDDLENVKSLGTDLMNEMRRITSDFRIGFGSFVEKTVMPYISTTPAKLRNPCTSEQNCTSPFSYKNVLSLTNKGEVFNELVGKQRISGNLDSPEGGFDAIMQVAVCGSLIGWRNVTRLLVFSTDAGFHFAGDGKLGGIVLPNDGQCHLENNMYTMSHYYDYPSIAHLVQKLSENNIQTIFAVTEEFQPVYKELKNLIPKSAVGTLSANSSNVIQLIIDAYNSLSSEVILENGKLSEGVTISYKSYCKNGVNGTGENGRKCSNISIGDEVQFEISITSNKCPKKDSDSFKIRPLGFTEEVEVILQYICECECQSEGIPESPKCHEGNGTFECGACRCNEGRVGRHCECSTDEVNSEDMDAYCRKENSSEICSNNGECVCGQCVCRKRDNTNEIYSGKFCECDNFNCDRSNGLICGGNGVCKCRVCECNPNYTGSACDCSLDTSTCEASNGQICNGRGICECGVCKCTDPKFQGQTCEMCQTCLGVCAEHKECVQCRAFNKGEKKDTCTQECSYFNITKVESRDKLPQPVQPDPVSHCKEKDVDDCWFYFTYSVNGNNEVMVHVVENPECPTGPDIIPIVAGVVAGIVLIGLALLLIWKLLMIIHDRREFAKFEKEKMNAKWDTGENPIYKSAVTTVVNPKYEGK
Chain of Integrin beta-1 (Homo sapiens) + Integrin alpha-4 (Homo sapiens) (P13612 whole entry, looked up): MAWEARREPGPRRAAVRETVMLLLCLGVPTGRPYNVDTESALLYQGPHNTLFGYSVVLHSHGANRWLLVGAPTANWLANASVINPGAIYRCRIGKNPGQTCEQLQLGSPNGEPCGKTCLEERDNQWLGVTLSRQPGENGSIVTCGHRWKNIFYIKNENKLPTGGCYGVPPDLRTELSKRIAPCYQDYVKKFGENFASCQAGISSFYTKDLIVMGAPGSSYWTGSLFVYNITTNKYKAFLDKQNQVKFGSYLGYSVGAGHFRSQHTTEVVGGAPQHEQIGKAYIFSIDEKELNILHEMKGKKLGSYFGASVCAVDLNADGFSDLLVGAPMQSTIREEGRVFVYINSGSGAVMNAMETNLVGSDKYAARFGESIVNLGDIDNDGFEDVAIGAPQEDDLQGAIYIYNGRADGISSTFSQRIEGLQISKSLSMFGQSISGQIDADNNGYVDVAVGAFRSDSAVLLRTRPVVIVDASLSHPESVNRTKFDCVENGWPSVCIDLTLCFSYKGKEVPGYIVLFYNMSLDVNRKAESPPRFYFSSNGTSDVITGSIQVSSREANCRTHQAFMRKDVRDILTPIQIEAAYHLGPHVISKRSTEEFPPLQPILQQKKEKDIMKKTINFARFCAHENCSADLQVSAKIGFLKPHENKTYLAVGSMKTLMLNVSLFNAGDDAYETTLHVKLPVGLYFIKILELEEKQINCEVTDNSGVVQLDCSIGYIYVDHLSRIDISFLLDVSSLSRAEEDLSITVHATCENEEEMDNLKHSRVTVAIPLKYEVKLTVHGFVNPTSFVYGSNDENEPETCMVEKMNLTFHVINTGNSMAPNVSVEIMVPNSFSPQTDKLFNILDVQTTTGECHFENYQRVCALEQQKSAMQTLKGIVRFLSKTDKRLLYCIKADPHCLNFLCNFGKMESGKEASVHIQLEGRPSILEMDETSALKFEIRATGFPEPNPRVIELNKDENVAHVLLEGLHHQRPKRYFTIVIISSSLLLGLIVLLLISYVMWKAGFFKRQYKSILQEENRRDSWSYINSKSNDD
Chain of AP-2 complex subunit beta (Homo sapiens) (P63010 whole entry, looked up, the tested form may be a part, one chain of several): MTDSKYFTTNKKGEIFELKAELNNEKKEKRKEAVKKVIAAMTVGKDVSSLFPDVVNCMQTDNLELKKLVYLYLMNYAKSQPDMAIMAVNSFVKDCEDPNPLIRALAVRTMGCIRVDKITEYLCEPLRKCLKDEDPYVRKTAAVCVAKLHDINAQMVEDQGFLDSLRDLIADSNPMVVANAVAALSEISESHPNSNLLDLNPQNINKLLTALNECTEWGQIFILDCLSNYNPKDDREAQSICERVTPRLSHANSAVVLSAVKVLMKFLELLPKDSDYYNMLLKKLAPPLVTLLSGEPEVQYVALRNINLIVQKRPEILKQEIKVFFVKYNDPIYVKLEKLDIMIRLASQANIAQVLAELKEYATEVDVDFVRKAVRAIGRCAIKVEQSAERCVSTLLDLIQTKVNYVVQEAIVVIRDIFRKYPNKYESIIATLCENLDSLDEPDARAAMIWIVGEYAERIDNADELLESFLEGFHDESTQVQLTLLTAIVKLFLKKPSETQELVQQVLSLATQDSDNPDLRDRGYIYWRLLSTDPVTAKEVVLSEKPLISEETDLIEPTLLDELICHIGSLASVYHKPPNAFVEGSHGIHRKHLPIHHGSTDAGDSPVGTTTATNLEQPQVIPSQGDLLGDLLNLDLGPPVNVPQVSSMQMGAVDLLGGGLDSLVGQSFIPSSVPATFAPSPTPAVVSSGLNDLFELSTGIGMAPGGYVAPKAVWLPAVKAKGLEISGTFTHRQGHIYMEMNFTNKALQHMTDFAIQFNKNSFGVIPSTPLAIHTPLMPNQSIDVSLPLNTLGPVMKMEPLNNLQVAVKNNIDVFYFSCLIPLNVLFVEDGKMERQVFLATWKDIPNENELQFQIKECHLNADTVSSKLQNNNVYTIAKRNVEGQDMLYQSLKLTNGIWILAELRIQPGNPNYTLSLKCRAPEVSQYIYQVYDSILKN
Chain of ATP-binding cassette sub-family B member 6 (Homo sapiens) (Q9NP58 whole entry, looked up): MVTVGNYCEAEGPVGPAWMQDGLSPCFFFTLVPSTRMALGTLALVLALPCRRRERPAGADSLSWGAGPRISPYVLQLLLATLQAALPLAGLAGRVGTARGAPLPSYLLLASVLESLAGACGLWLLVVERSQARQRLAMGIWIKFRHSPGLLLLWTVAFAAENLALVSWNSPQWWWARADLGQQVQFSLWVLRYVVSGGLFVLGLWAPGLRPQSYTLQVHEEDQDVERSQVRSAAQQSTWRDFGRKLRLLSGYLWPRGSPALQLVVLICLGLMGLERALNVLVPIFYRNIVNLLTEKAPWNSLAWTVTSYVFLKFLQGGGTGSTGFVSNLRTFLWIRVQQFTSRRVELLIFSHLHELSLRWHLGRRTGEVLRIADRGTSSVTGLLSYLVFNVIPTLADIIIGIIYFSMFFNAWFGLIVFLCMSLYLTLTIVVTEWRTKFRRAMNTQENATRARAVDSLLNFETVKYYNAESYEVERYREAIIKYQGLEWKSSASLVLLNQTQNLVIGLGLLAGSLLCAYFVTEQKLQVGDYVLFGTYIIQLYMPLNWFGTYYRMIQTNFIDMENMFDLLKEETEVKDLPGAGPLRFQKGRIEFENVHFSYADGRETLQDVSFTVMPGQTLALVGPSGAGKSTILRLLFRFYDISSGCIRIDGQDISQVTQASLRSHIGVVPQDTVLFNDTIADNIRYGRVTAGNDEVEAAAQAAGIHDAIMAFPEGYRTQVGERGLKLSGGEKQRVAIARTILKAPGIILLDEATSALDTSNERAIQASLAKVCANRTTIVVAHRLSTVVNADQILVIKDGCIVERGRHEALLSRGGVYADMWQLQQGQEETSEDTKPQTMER
Chain of Beta-2 adrenergic receptor (Homo sapiens) (P07550 whole entry, looked up): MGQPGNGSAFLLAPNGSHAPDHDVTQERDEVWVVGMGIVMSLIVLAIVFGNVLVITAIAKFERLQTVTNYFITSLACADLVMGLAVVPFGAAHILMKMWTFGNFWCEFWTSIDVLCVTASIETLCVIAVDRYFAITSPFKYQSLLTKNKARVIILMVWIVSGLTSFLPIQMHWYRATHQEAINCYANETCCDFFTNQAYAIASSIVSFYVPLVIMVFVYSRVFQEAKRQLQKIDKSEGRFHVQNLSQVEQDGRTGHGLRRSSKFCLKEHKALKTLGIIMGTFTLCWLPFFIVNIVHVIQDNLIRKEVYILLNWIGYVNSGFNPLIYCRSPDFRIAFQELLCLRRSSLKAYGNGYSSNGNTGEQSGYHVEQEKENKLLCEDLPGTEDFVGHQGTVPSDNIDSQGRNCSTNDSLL

O=C(O)CCNC(=O)c1ccccc1
98.1%: GFP response vs DMSO [6, 22]
103%: GFP response relative to DMSO [7, 24]
98%: GFP response, % of DMSO [9, 22]
65.7%: double positive events [10]
active: GFP response vs DMSO [2] 151% | efflux inhibition (fraction of control) [18] 0.52 | inhibition [19] 112%
97.5%: GFP response vs DMSO [6, 21]
102%: GFP response relative to DMSO [7, 23]
inactive: percent of DMSO control GFP [1] 90% | percent response of DMSO control [3] 101% | GFP response vs DMSO [4] 82% | GFP response, % of DMSO [5] 91% | GFP response vs DMSO [6] 98.7% | GFP response relative to DMSO [7] 103% | GFP response vs DMSO [8] 102% | GFP response, % of DMSO [9] 97.8% | vesicle binding response [10] 186% | inhibition [11] -4.21% | superoxide response (% of plate) [12] 94.8% | aptamer binding inhibition [13] 3% | response [14] 3.62% | inhibition [15] 47.5% | response [16] -1.09% | binding (% of control) [17] 98.7% | differentiation response [20] 26.2%
98.3%: GFP response, % of DMSO [9, 21]

COc1ccc(-c2noc(-c3ccccc3-c3ccccc3)n2)cc1
92.9%: GFP response vs DMSO [6, 21]
active: GFP response vs DMSO [2] 142%
inactive: percent of DMSO control GFP [1] 91.1% | percent response of DMSO control [3] 114% | GFP response vs DMSO [4] 81.4% | GFP response, % of DMSO [5] 86.3% | GFP response vs DMSO [6] 95.6% | GFP response relative to DMSO [7] 95.7% | GFP response vs DMSO [8] 107% | GFP response, % of DMSO [9] 97.3% | vesicle binding response [10] 138% | inhibition [11] -15.8% | superoxide response (% of plate) [12] 94.3% | aptamer binding inhibition [13] 8% | response [14] 3.77% | inhibition [15] 19.4% | response [16] -3.56% | binding (% of control) [17] 100% | efflux inhibition (fraction of control) [18] 0.19 | inhibition [19] 6% | differentiation response [20] -1.64%
97.4%: GFP response, % of DMSO [9, 21]
97.3%: GFP response relative to DMSO [7, 24]
95.9%: GFP response relative to DMSO [7, 23]
96.8%: GFP response vs DMSO [6, 22] | GFP response, % of DMSO [9, 22]
56.5%: double positive events [10]

CC(=O)c1ccc(CCCCCCCCCC(=O)O)s1
101%: GFP response, % of DMSO [9, 22]
60%: double positive events [10]
111%: GFP response relative to DMSO [7, 23]
98.5%: GFP response vs DMSO [6, 22]
113%: GFP response relative to DMSO [7, 24]
active: GFP response vs DMSO [4] 174% | differentiation response [20] 66.4%
96.7%: GFP response vs DMSO [6, 21]
inactive: percent of DMSO control GFP [1] 98.6% | GFP response vs DMSO [2] 97.4% | percent response of DMSO control [3] 66.4% | GFP response, % of DMSO [5] 86.2% | GFP response vs DMSO [6] 99% | GFP response relative to DMSO [7] 108% | GFP response vs DMSO [8] 100% | GFP response, % of DMSO [9] 99.1% | vesicle binding response [10] 207% | inhibition [11] 13.2% | superoxide response (% of plate) [12] 117% | aptamer binding inhibition [13] -5% | response [14] 23.9% | inhibition [15] 26.2% | response [16] -3% | binding (% of control) [17] 99.3% | efflux inhibition (fraction of control) [18] 0.01 | inhibition [19] -2%
93.2%: GFP response, % of DMSO [9, 21]
